Assay outcomes (PubChem BioAssay)
mIDH1 inhibitor: human IDH1 R132H inhibition; 390,000 compounds, 0.093% hits; Potency, µM (doses to about 76.6 µM), without a hit: at the highest dose activity change, negative = inhibition, hits mostly inhibitors; O75874; IDH1-R132H enzyme, NADPH consumption, diaphorase/resazurin fluorescence; AID 602179; further: potency means the concentration at half of the fitted maximal effect; on the % scale 0 is the no-effect control and ±100 the full control effect; nearly all actives have a fitted effect of over 65% in size
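IDH1-R132H (0.5 ug/mL) preincubated 30 min with compound, then NADPH (0.016 mM) and alpha-KG (2 mM) added; 80 min at RT, pH 7.5. Remaining NADPH coupled via diaphorase/resazurin to fluorescence (540/590 nm); concentration-response curves normalized to no-enzyme control.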
RGS4 inhibitor: blocks human RGS4-accelerated GTP hydrolysis. 390,000 compounds, 0.039% hits. P49798. AID 504845. Transcreener GDP fluorescence polarization, RGS4-accelerated GTP hydrolysis. Potency, µM (top dose mostly 114 µM), for inactives: at the top dose activity change, negative = inhibition, usual class: inhibitors; further: potency means the concentration at half of the fitted maximal effect; on the % scale 0 is the no-effect control and ±100 the full control effect; nearly all actives have a fitted effect of over 75% in size
Target sequence (P49798 whole entry, looked up): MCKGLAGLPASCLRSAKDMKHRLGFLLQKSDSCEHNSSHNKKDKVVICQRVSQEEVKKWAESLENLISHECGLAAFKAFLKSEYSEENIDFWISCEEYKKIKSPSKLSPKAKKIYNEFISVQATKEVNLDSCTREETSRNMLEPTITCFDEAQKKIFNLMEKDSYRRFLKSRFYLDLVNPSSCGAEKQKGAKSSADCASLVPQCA
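MLSMR compounds (23 nl, pin-transferred) preincubated 10 min at room temperature with a 500nM (2x) first reagent, then RGS4 at 900nM (2x) plus Transcreener GDP mix added; fluorescence polarization (620/688 nm) read before and after 90 min at 30 °C.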
TrxR1 substrate: rat thioredoxin reductase 1 substrate activity. O89049. purified TrxR1 substrate turnover, NADPH consumption readout. Potency, µM (series often up to 114 µM), inactives show top-dose activity change, negative = substrate turnover. 390,000 compounds, 0.01% hits; further: potency means the concentration at half of the fitted maximal effect; on the % scale 0 is the no-effect control and ±100 the full control effect; nearly all actives have a fitted effect of over 50% in size
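Rat TrxR1, dispensed at 90 nM, was prereduced with 400 uM NADPH (final) for 5 min at ~22 deg C, then incubated with compound 15 min before 400 uM selenite. A first-read NADPH fluorescence drop versus no-compound background flagged substrates.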
Eya2 phos inh: inhibitors of human Eya2 phosphatase activity; Potency, µM (top dose mostly 76.9 µM), without a hit: at the top dose activity, negative = inhibition, most hits filed as inhibitors; recombinant Eya2, OMFP fluorescence dephosphorylation (OMFP is methylfluorescein phosphate); 330,000 compounds, 0.006% hits; further: potency means the concentration at half of the fitted maximal effect; on the % scale 0 is the no-effect control and ±100 the full control effect
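Eya2 (0.2 uM) preincubated 10 min at ambient with compound, then OMFP substrate added at 50 uM; 10 min reaction in 50 mM HEPES pH 7.5, 50 mM NaCl, 5 uM MgCl2, 0.05% BSA, 1 mM DTT. Fluorescence read at Ex 485/Em 525 nm.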
rTrxR1 inhibitor: rat TrxR1 inhibition | Potency, µM (highest dose often 114 µM), inactives show at the top dose activity change, negative = inhibition, hits mostly inhibitors | 390,000 compounds, 1% hits | recombinant rTrxR1, NADPH fluorescence consumption, selenite substrate; further: potency means the concentration at half of the fitted maximal effect; on the % scale 0 is the no-effect control and ±100 the full control effect; nearly all actives have a fitted effect of over 65% in size
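Rat TrxR1 (90 nM in the dispensed reagent) was pre-reduced with 400 uM NADPH for 5 min at room temperature, then incubated with compound for 15 min. After 400 uM selenite was added, NADPH fluorescence (Ex 340/Em 450 nm) was followed for 8 min.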
Resorufin autofl: autofluorescence interference, mutant IDH1 hit counter-screen; Resorufin detection reagent fluorescence interference, cell-free; inhibition of signal, % at 51.2 µM; shares compounds with mIDH1 inhibitor; 750 tested, under 10 active; AID 623980;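 further: 0% = wells with normal resorufin and full inhibition = wells lacking resorufin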
IDH1 WT: wild-type IDH1 (human) inhibition counterscreen | AID 623995 | shares compounds with mIDH1 inhibitor | WT IDH1 enzyme, NADPH diaphorase/resazurin fluorescence | Potency, µM (highest dose often 115 µM), for the others: at the top dose activity change, negative = inhibition, usual class: inhibitors | 750 compounds, 9% hits;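 further: potency means the concentration at half of the fitted maximal effect; 0% = full WT IDH1 enzyme control and full inhibition = no enzyme wells; nearly all actives have a fitted effect of over 55% in size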
mIDH1 confirm: inhibits human mutant IDH1 enzyme in cherrypick confirmation. Potency, µM (doses to about 76.6 µM), for the others: at the highest dose activity change, negative = inhibition, actives largely listed as inhibitors. 750 compounds, 83% hits. IDH1 R132H enzyme, NADPH diaphorase/resazurin fluorescence. AID 624002. shares compounds with mIDH1 inhibitor; further: potency means the concentration at half of the fitted maximal effect; nearly all actives have a fitted effect of over 50% in size
The depositor's hits bear a star; ? = inconclusive; · = not tested or not shown; [ ] = another dose, or the depositor's remark. The list is not random: actives were taken first. Their share in the collection is about 1.1%. The call rests on the fitted dose curve; in most records, active means well fitted curve in the direction sought with a large enough effect; inconclusive means small, poorly fitted or top-dose-only effect, or another doubt; inactive means no such curve, though single readings can be large; an effect the other way counts as inactive or inconclusive.

SMILES | mIDH1 inhibitor | RGS4 inhibitor | TrxR1 substrate | Eya2 phos inh | rTrxR1 inhibitor | Resorufin autofl | IDH1 WT | mIDH1 confirm
Cc1ccccc1C(=O)NC(Oc1ccccc1)C(Cl)(Cl)Cl (stereo not given) | 0% | -9% | 6%[57.1 µM] | -1% | -5%[57.1 µM] | · | · | ·
COc1cc(C=C2C(=O)NC(=O)NC2=O)ccc1O | 3% | ? | 1%[57.1 µM] | -27% | ? | · | · | ·
O=C(N/N=C/c1c(O)n(C2CCCCC2)c(=S)[nH]c1=O)c1ccccc1O | ? | 8% | 3% | -7% | 31% | 9 | -5% | 45µM*
N[C@@H](Cc1ccc(N(CCCl)CCCl)cc1)C(=O)O | 13% | -28% | 2% | 10% | ? | · | · | ·
C[n+]1c(-c2ccccc2)c2cc(N)ccc2c2ccc(N)cc21 | 15% | -1% | -1% | 8% | 40% | · | · | ·
CC1CC(C)OP(=O)(OCCC#N)O1 (stereo not given) | 3% | 12% | 2% | · | 17% | · | · | ·
Cc1cc(C=C2C(=O)NC(=S)NC2=O)c(C)n1-c1ccc2c(c1)OCO2 | 41µM* | ? | -20% | -33% | ? | 2 | ? | 35µM*
CCCCCc1nc2c(c(=O)c3ccccc3n2C)c(=O)n1C1CCCCCC1 | 10µM* | -16% | -7% | -8% | -13% | -6 | 35µM* | 5µM*
CCOC(=O)c1c(-n2c(C)cc(C=C3C(=O)NC(=O)NC3=O)c2C)sc2c1CCCC2 | 18µM* | ? | -13% | 1% | -35% | -4 | 28µM* | 11µM*
CCC(=O)Oc1ccc(C(=O)Nc2cccc(C(=O)c3ccccc3)c2)cc1 | 26µM* | 2% | 1% | -6% | 1% | -5 | 5% | 10µM*
CCCCCCNC(=O)N[C@H](Cc1ccc(O)cc1)C(=O)NCCC[C@H]1CN2C(=NC[C@H]2CCC)N1CC1CCC1 | · | · | · | -7% | · | · | · | ·
O=c1c2ccccc2nc(/C=C/c2cccnc2)n1Cc1ccccc1 | 41µM* | -20% | 5% | -8% | 16% | 5 | 45µM* | 25µM*
O=C(c1ccccc1)N1CCN(CCc2ccccc2)CC1 | 0% | 57% | 0% | -25% | 4% | · | · | ·
FC(F)(F)c1ccc2c(c1)N(CCCN1CCN(CCCl)CC1)c1ccccc1S2 | 37µM* | -41% | 2% | -14% | -15% | -7 | -6% | 8.9µM*
COCCCn1c(N)c(C(=O)Nc2sc3c(c2C(=O)OC)CCCC3)c2nc3ccccc3nc21 | ? | 1% | -6%[57.1 µM] | ? | 24% | 5 | -3% | ?
N#CC1(c2ccccc2)CCN(C2CC(=O)N(c3ccc(F)cc3)C2=O)CC1 (stereo not given) | 6% | 9% | 1% | ? | 13% | · | · | ·
